# Screening results deposited in PubChem BioAssay by National Center for Advancing Translational Sciences (NCATS).
# The list is not random: actives were taken first. Their share in the collection is about 4.6%.
# TRHR enhancer – TRH receptor (human) allosteric enhancement | enhancement, % at 2 µM | TRHR cells, fluo-8 calcium fluorescence, EC20 TRH enhancement | P34981 | AID 493056 | 360,000 tested, 0.66% active; in the data active = enhancement above about 30%; note: 0% is about no effect
# Target sequence (P34981 whole entry, looked up): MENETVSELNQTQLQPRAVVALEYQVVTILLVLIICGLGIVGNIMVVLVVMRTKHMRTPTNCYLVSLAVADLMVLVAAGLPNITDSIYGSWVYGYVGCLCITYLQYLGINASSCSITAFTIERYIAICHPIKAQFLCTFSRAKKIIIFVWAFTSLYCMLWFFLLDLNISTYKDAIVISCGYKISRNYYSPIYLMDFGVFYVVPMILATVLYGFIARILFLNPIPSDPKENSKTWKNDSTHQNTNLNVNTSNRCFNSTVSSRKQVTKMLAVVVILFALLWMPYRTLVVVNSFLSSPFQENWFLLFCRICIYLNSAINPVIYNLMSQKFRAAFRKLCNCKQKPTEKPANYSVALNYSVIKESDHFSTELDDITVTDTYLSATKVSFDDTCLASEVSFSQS
#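 TRHR-expressing cells loaded with fluo-8 calcium dye were read kinetically (ex 480/em 530) during compound addition, then stimulated with an EC20 of TRH (10 nM final). Enhancement of the Gq-mediated intracellular calcium response was scored.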
# D1 PAM – enhances dopamine response at the human D1 receptor. 360,000 tested, 0.036% active. potentiation, % at 10 µM. HEK293 TREx D1 cells, calcium flux, dopamine EC20 potentiation. AID 504651; in the data active = potentiation above about 30%; note: 0% is about no effect
# D1 antagonist – antagonists of human D1 dopamine receptor; P21728; HEK293 TREx D1 cells, calcium flux, dopamine EC80; hits give low values; activity change, negative = inhibition, % at 10 µM; 360,000 tested, 3.2% active; AID 504652; in the data active = activity change below about -30%; note: % is set by controls: 0 for no effect and ±100 for the full control effect
#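 Using tetracycline-induced force-coupled D1 Hek293 cells and a calcium dye, signals were followed for 180 s after compound, then for 180 s after EC80 dopamine, to detect inhibitors.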
# TRHR ag – agonists of human TRH receptor. activation, % at 2 µM. 360,000 tested, 0.18% active. TRHR cells, calcium flux fluo-8, FDSS agonist mode. P34981; note: 0% is about no effect
#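 In this calcium-flux screen, cells bearing human TRHR are dye-loaded with fluo-8, baselined for 10 cycles, then exposed to library compounds; positive kinetic calcium responses during the agonist phase mark hits, with TRH as control.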
# D1 ag – human D1 receptor agonism. P21728. HEK293 T-REx D1 cells, calcium flux, agonist mode. activation, % at 2 µM. 360,000 tested, 1% active; note: 0% is about no effect
#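 Inducible HEK293 T-REx D1 cells, force-coupled to calcium signalling, were plated at 4000 cells/well with tetracycline and held overnight at 30 C. After no-wash calcium dye loading, compound-evoked calcium rise over 180 s flagged agonists.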
# Active calls of the source: *; . = no result shown; ! = a repeat was not active. Cut-off read from the data, not from the text of the source, unless noted: active = activation above about 30%; inactive = the rest.
SMILES,TRHR enhancer,D1 PAM,D1 antagonist,TRHR ag,D1 ag
Cc1nnc2n(-c3ccccc3)c(=O)c3c4c(sc3n12)COC(C)(C)C4,25.2,-3.4,-7.3,-0.5,2.7
Cc1oc2c(C)c(O)ccc2c(=O)c1-c1cnn(-c2ccccc2)c1,-7.2,2.2,-37.0*,0.1,1.4
Cc1cc(C(F)(F)F)c(C#N)c(SCC(=O)Nc2nc3ccccc3s2)n1,-14.0,17.4,5.2,17.1,64.2*
CCOc1ccc(-c2nn(-c3ccccc3)cc2C2NC(=O)NC(C)=C2C(=O)OC(C)C)cc1C (stereo not given),1.9,5.8,-36.5*,2.0,23.5
COc1ccc(S(=O)(=O)N2c3ccccc3OCC2C(C)(C)C)cc1 (stereo not given),-4.3,-8.5,-62.8*,1.1,4.3
COc1ccc(C)c2sc(NC(=O)c3ccc(S(=O)(=O)N4CCCCC4)cc3)nc12,6.2,-0.5,6.2,0.8,0.9
CCN(CC(=O)NCCc1ccccc1)S(=O)(=O)c1ccc(Br)cc1,-0.1,-0.8,-37.2*,0.6,5.8
Cc1ccc2nc(Cl)c(CNCc3ccccc3)cc2c1,26.7,5.5,-35.4*,0.5,4.5
Cc1ccc(C(=O)NNC(=S)Nc2cccc3ccccc23)s1,-1.5,-18.5,-37.0*,-0.1,3.3
O=C(O)c1c(Cl)c(Cl)c(Cl)c(Cl)c1C(=O)N1CCOCC1,-0.2,-2.6,-35.5*,0.9,4.1
O=C(CCS(=O)(=O)c1cc2c(cc1Cl)NC(=O)CO2)NCc1ccc(F)cc1,-3.6,-6.2,-34.7*,0.4,1.1
O=c1c2sc3ccccc3c2n(Cc2ccccc2F)c(=O)n1Cc1ccccc1,-0.1,-0.4,12.5,0.4,-0.2
Cc1ccc(NS(=O)(=O)c2cc(C(=O)N3CCN(CCO)CC3)ccc2C)cc1,9.9,7.9,-24.4,0.3,-0.9
N#Cc1c(SCc2ccccc2)sc(C(=O)c2ccccc2)c1N,-20.5,-6.2,-49.1*,-0.4,-0.6
O=C(N/N=C/c1ccc(O)cc1)c1ccc(NC(=O)c2ccccc2Br)cc1,-2.5,-7.8,-46.6*,0.7,1.7
Cc1cc2cc(CN(Cc3cccs3)C(c3nnnn3C(C)(C)C)C(C)C)c3nnnn3c2cc1C (stereo not given),4.6,-6.0,-4.6,1.8,1.2
COc1ccc(CNC(=O)C2CCN(c3nc4ccc(C)cc4[nH]3)CC2)cc1,-2.0,6.7,-0.9,-0.4,37.6*
C/C(CC(=O)N1CCN(C=O)CC1)=N\NC(=O)c1ccc(Cl)cc1,-7.1,-4.0,4.7,1.2,-0.3
CCC(=O)N/C(=N/c1nc(C)cc(C)n1)Nc1ccc(C)cc1,-8.0,-7.7,-42.6*,-0.2,0.3
COc1ccc(-c2ccc3c(N)c(C(=O)Nc4cccc(C)c4)sc3n2)cc1,1.6,-2.0,-3.9,1.3,5.4
CCOC(=O)CC1C(=O)NCCN1c1nc2ccc(C)cn2c(=O)c1/C=C1\SC(=S)N(CC(C)C)C1=O (stereo not given),-5.2,-1.9,-29.1,62.6*,320.3*
C/C(=N/NC(=O)c1ccncc1)c1cc2ccc(O)cc2oc1=O,4.9,-2.3,-7.0,23.9,40.6*
Cc1ccc2[nH]c(=O)c(CN(Cc3nnnn3Cc3ccccc3)C3CCCC3)cc2c1,32.6*,5.5,1.5,-0.3,-0.7
CCOC(=O)C(=CNc1ccc(Cl)cn1)C(=O)OCC,5.3,0.1,-40.0*,-1.0,1.2
Nc1nonc1-n1nnc(C(=O)N/N=C/c2ccc(F)cc2)c1-c1ccc2c(c1)OCO2,4.5,3.1,7.3,0.1,2.1
SMILES,TRHR enhancer,D1 PAM,D1 antagonist,TRHR ag,D1 ag
COc1ccc(C2CC3(CC(C)(C)NC(SC)=N3)Oc3cc(O)cc(C)c32)cc1 (stereo not given),7.2,2.8,72.5,-0.1,262.7*
Cc1ccccc1OCc1nnc(SCc2cc(=O)c3ccc(C)c(C)c3[nH]2)n1C,1.2,-2.6,9.8,-0.9,0.2
Cc1c(Cl)cccc1NC(=O)c1cnc2sc(N3CCOCC3)nn2c1=O,2.0,-3.5,-21.8,-0.7,-0.4
CCOc1ccc(N2C(=O)CC(NC3CCN(C(=O)c4cccs4)CC3)C2=O)cc1 (stereo not given),2.3,-3.9,28.8,-0.2,78.5*
CC(C)(C)c1cc(/C=N/NC(=O)Cc2nc3ccccc3[nH]2)cc(C(C)(C)C)c1O,6.7,-2.8,-35.4*,-1.3,1.6
Cc1c(C(=O)Nc2nnc(C(F)(F)F)s2)oc2ccccc12,5.5,0.4,-37.9*,-1.5,9.5
COc1cccc(-c2ccc3c(N)c(C(=O)Nc4ccc(Cl)cc4F)sc3n2)c1,-1.7,-2.1,-30.6*,2.0,7.5
COc1cc(C(=O)Nc2ccccc2N2CCN(S(C)(=O)=O)CC2)cc(OC)c1OC,-1.6,2.1,9.7,0.1,2.3
O=C1CC(c2ccco2)Cc2nc(Nc3ccc(F)cc3)ncc21 (stereo not given),2.6,-2.0,-15.1,-0.8,1.5
O=C1C(Cl)=C(N2CCCCCC2)C(=O)N1c1ccc(Cl)cc1,8.0,6.0,5.5,0.7,2.6
Cc1occc1C(=O)Nc1nnc(C(F)(F)F)s1,-9.7,1.4,-30.1*,2.0,9.0
Cc1ccc(C)c(NC(=O)CN2C(=O)c3cccnc3Oc3ccc(C)cc32)c1,-7.6,-2.0,1.9,0.5,-1.3
Cc1ccccc1OCCn1c(=N)n(C(C)C)c2ccccc21,3.7,-2.4,-9.5,0.5,43.2*
COc1ccc(NC(=O)Nc2ccc(C(C)C)cc2)cc1,-14.9,-8.8,-36.5*,-0.4,-0.4
COc1ccc(N2CCN(S(=O)(=O)c3csc(C(N)=O)c3)CC2)cc1,0.2,-5.2,-21.0,0.3,8.0
O=C(CCn1c(=O)c2ccccc2n(CC(=O)Nc2ccc(F)cc2)c1=O)NCCc1ccccc1,1.4,7.5,0.7,-1.0,1.7
Cc1ccc(-c2cc(C(F)(F)F)c(C#N)c(SCC(=O)Nc3ccccc3F)n2)cc1,6.4,-4.1,-1.7,18.0,71.8*
Cc1cc(C)cc(Nc2c3c(nc4ncnn24)CCC3)c1,-3.5,-2.4,2.5,-1.5,-0.4
Cc1ccc(Nc2sc(C(=O)c3ccccc3)c(N)c2S(=O)(=O)c2ccccc2)cc1Cl,0.4,-1.7,-21.8,1.2,16.7
O=C(NC1CCCc2c1cnn2-c1ccc(F)cc1F)c1ccccn1 (stereo not given),1.1,-3.2,3.3,-0.1,3.1
Cc1ccc(S(=O)(=O)c2nnn3c2nc(NC(C)C)c2sccc23)cc1,-6.9,-6.8,-30.4*,0.4,5.0
Cc1nc2c(-c3ccccc3)c(C)nn2c(C)c1CCC(=O)NCc1ccco1,1.9,-15.9,-42.6*,-1.0,0.2
COc1nnc(-c2ccc(C)c(S(=O)(=O)NC(C)C)c2)c2ccccc12,-0.5,6.0,3.6,-0.9,5.3
C=CCSC1=N/C(=C\c2ccsc2)C(=O)S1,1.2,-2.3,-4.1,0.2,3.1
CC(=O)c1ccc(OCc2cc(C(=O)N3CCCCCCC3)no2)cc1,-1.5,-4.8,-37.7*,0.0,27.2
N#CC(C(=O)NC1CCCCC1)c1nc2ccccc2nc1N1CCOCC1 (stereo not given),4.4,-1.1,22.5,0.6,2.0
